# Experimental data from PubChem BioAssay AID1851 (National Center for Advancing Translational Sciences (NCATS), 2009).
# Hit rate of the full screen: of about 16,000 compounds, about 5,700 (36%) were called active. Roughly 24% stayed inconclusive and do not appear here. The list shows a part of the results. Unmarked numbers belong to inactive results. Calls come from the whole dose curve; as a rule, active = well fitted curve in the direction sought with a large enough effect; inconclusive = small, poorly fitted or top-dose-only effect, or effect the other way; inactive = no such curve, though single readings can be large or run the other way.
# Biological target: Cytochrome P450 1A2 (Homo sapiens) (UniProt P05177)
# Sequence (P05177 whole entry, looked up): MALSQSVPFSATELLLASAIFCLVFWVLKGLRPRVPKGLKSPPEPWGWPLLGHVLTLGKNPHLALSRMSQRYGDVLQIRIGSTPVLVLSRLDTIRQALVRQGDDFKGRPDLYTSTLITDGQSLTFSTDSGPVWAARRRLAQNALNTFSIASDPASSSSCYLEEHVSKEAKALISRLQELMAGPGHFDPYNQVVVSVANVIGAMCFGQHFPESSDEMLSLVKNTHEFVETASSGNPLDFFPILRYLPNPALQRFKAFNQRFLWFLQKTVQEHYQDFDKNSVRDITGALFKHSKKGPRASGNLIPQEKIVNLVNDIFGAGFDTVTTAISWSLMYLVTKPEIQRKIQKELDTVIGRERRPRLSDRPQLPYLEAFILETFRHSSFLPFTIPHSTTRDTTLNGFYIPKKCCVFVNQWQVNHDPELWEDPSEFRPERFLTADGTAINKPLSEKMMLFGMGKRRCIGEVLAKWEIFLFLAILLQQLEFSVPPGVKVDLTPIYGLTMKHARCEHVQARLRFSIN
# Assay: Cytochrome panel assay with activity outcomes
# Conditions: recombinant CYP, pro-luciferin dealkylation, luminescence, p450-cyp1a2; series mostly up to 57.1 µM; activity, negative = inhibition: at the top concentration
# % is set by controls: 0 for no effect and ±100 for the full control effect.
SMILES,"activity, negative = inhibition",AC50
COc1ccc2oc(-c3ccc(C)c(NC(=O)c4ccc(N5CCOCC5)c([N+](=O)[O-])c4)c3)nc2c1,-27%,–
CC1CN(C(=O)COc2ncnc3ccccc23)CC(C)O1 (centres undefined),-4.54%,–
CC(=O)OC[C@@H]1O[C@H](C/C=N\OCC[C@H]2C=C[C@H](OC(C)=O)[C@@H](COC(C)=O)O2)C=C[C@@H]1OC(C)=O,-12.9% [at 11.4 µM],–
O=C(CSc1nc2ccccc2o1)N1c2ccccc2Sc2ccc(Cl)cc21,–,2.24 µM (active)
O=C(/C=C/c1ccc2c(c1)OCO2)NCCSCc1cccc(Cl)c1,–,4.47 µM (active)
CC(=O)c1c(C(C)=O)c(C)n(NC(=O)c2ccncc2)c1C,8.59%,–
COc1ccc(/C=N/NC(=O)CCCC(=O)NC2CCCCC2)cc1,–,11.2 µM (active)
O=[N+]([O-])c1ccc(N2CCCC2)cc1NCc1ccccc1,–,0.794 µM (active)
CCCOc1cc(N)ccc1C(=O)OCCN(CC)CC,–,12.6 µM (active)
COc1cccc(-c2cncnc2-n2ccnc2)c1,–,0.1 µM (active)
CC(=O)Nc1ccc(S(=O)(=O)N2CCC(N(C)CCC(C)C)CC2)cc1,-6.77%,–
NOCC(=O)O,-5.6%,–
O=C(O)[C@@H]1CCCNC1,-0.55% [at 25.6 µM],–
COCC(=O)N1CCC2(CCCN(c3ncccn3)C2)CC1,-20.4%,–
O=C(O)CNc1ccc(C(=O)O)cc1,-15.1% [at 11.4 µM],–
Cc1nc2cncnc2n(Cc2ccc(F)cc2)c1=O,–,10 µM (active)
COc1ccc2[nH]c3cc4c(=O)c5cc(OC)ccc5[nH]c4cc3c(=O)c2c1,-6.02% [at 2.29 µM],–
COCC(=O)N1CCC2(CC1)CN(Cc1ccc(C#N)cc1)C2,-6.96%,–
Cn1c(SCC(=O)N/N=C/C=C\c2ccco2)nc2ccccc21,–,2 µM (active)
O=C1c2ccccc2C(=O)N1CC1CCCO1 (centres undefined),–,14.1 µM (active)
O=C(c1cnn(-c2ccccc2)c1)c1ccc2ccccc2c1O,–,2.51 µM (active)
COc1ccc(/C=N/n2c(-c3cccs3)n[nH]c2=S)cc1,–,0.631 µM (active)
CC(C)c1ccccc1S(=O)c1ccccc1C(C)(C)O (centres undefined),-10.7% [at 2.29 µM],–
CCC1CCc2c(c3ccccc3[nH]c2=O)O1 (centres undefined),–,0.562 µM (active)

SMILES,"activity, negative = inhibition",AC50
CC(=O)c1cccc(NC=C2C(=O)OC3(CCCCC3)OC2=O)c1,–,3.55 µM (active)
COc1ccc(O[C@H]2C=C[C@@H](c3ccccc3)O[C@H]2COC(=O)CC/C(C)=N\O[C@@H](C)c2cn([C@H]3COC[C@H]3O)nn2)cc1,-4.14% [at 11.4 µM],–
Cc1cccc(C)c1NC(=O)COc1cccc(/C=N/NC(=O)C(=O)NCc2ccccc2)c1,-14.1%,–
CC[C@@]1(O)C(=O)OCc2c1cc1n(c2=O)Cc2cc3c(CN(C)C)c(O)ccc3nc2-1,-17.9% [at 2.29 µM],–
Cc1ccc(C(C)C)n1C(=O)OC(C)(C)C,6.74% [at 11.4 µM],–
O=C(Cc1ccc(Cl)c(Cl)c1)OCCN1CCCC1,–,12.6 µM (active)
O=C(CSc1nc2ccccc2s1)NNC(=S)Nc1ccc(Br)cc1,–,5.01 µM (active)
N#Cc1cc(-c2ccc(Cl)cc2)cnc1Sc1ccccc1,–,0.398 µM (active)
COCC(=O)N1CCC[C@@]2(CCN(c3ncccn3)C2)C1,-10.7%,–
CC(=O)c1cc(CC=C(C)C)c(O)cc1O,–,3.55 µM (active)
CC1(C)[C@@H]2CC[C@]1(C)[C@@H](OC(=O)CSC#N)C2,-18.3% [at 2.29 µM],–
O=C1[C@@H]2[C@H]3[C@H](O)[C@H](O)C/C(=N/OCc4ccccc4)[C@H]3CC[C@H]2C(=O)N1c1ccc(F)cc1F,-0.404% [at 11.4 µM],–
NC(=O)c1ccc(NC(=O)C2CCCO2)cc1 (centres undefined),-0.873%,–
Nc1nc2c(ncn2COC(CO)CO)c(=O)[nH]1,–,inactive
CCC(=O)O[C@@]1(C(=O)SCF)[C@@H](C)C[C@H]2[C@@H]3C[C@@H](F)C4=CC(=O)C=C[C@@]4(C)[C@]3(F)[C@@H](O)C[C@]21C,-18.3% [at 25.6 µM],–
C=CCOc1ccc(CNC(C)(C)CO)cc1OC,11.9%,–
O=C(c1cnccn1)N1CCC2(CC1)CN(c1ccccn1)C2,-12.9%,–
COc1ccc(O[C@H]2C=C[C@@H](c3ccccc3)O[C@@H]2CO/N=C(\C)CCN2CCCc3nc(C)c(C)cc32)cc1,-4.49% [at 11.4 µM],–
CCOC(=O)c1nc2sc(C)c(C)c2c(=O)[nH]1,–,14.1 µM (active)
Cn1c(=O)c(C(=O)CN2CCOCC2)c(N)n(Cc2ccccc2)c1=O,7.04%,–
Cc1cccc(NC(=S)c2nc3ccccc3s2)c1,–,1.12 µM (active)
CC(=O)N1CCN(S(=O)(=O)c2ccccc2)C1c1ccccc1 (centres undefined),–,inactive
Cn1c(Oc2ccccc2)c(C=O)c2ccccc21,–,7.08 µM (active)
COc1ccc(NC(=O)N2CCCC3(CCN(S(C)(=O)=O)CC3)C2)cc1,-8.77%,–

SMILES,"activity, negative = inhibition",AC50
Cc1ccc(-c2nnc(-c3ccc4ccccc4c3)o2)cc1,–,0.631 µM (active)
C=CCSc1nnc(NC(=O)COc2ccc3ccccc3c2)s1,-21.5%,–
O=c1[nH]n(-c2cccc(Cl)c2)c2ncccc12,–,5.01 µM (active)
Cc1noc(C)c1-c1nccc(NCc2cccs2)n1,–,0.501 µM (active)
COc1cccc(C(=O)/C=C/c2ccc(SC)cc2)c1,–,2.51 µM (active)
N[C@@H](Cc1nn[nH]n1)C(=O)O,-8.69% [at 11.4 µM],–
O=C(Nc1ccc(-n2nncc2-c2ccco2)cc1)c1ccc(F)cc1,-24.2%,–
Oc1cccc(-c2nc3c4c(ncn3n2)-c2ccccc2CC42CCCC2)c1,–,10 µM (active)
O=C(COc1ccccc1-c1ccccc1)N/N=C/c1cccc2ccccc12,–,0.794 µM (active)
COc1ccccc1CNc1ncnc2ccc(-c3ccoc3)cc12,–,2.51 µM (active)
CN1CCN(c2nc(-c3ccoc3)nc3ccccc23)CC1,–,1.26 µM (active)
COc1ccc(-n2nc3cc(C)c(NC(=S)NC(=O)c4ccccc4C)cc3n2)cc1,-17.3%,–
COc1ccc(-c2cc(C(F)(F)F)nc(N3CCCCC3)n2)cc1OC,–,0.631 µM (active)
CCN1CCc2c(sc(N)c2C(N)=O)C1,-10%,–
NC(N)=Nc1ccc(Cl)cc1,-11.8%,–
CCNc1ncc2nc(-c3cccc(C#N)c3)c(=O)n(C)c2n1,–,2.51 µM (active)
COc1ncc2nc(-c3ccc(F)cc3)c(=O)n(Cc3ccc(F)cc3)c2n1,–,1.58 µM (active)
c1ccc2cc(-c3csnn3)ccc2c1,–,0.112 µM (active)
CCOC(=O)N/N=C1/C[C@@H](O)[C@@H](O)[C@@H]2[C@@H]3C(=O)N(CC)C(=O)[C@H]3CC[C@@H]12,-5.68% [at 11.4 µM],–
CN1CCC(=C2c3ccccc3Sc3ccccc32)CC1,-17.4% [at 25.6 µM],–
COC(=O)c1c(NC(=O)c2ccco2)sc2c1CCC2,–,0.891 µM (active)
Cc1ccc(C(=O)CNc2nc3c(c(=O)[nH]c(=O)n3C)n2Cc2ccccc2)cc1,-22.2%,–
Nc1nc(N)c2[nH]cnc2n1 (tested in a mixture with another compound),-5.45% [at 2.29 µM],–
CCOC(=O)C1=C(C)NC(=O)NC1c1ccoc1 (centres undefined),–,15.8 µM (active)

SMILES,"activity, negative = inhibition",AC50
CCOC(=O)CSc1n[nH]c(-c2cccnc2)n1,–,2.51 µM (active)
N[C@H](C(=O)O)c1ccc(C(=O)O)cc1,-18.9%,–
Cc1ccccc1-c1nc(N2CCOCC2)c2ccccc2n1,–,2 µM (active)
Cc1cnc(CNc2ccnc(-c3ccccc3C(F)(F)F)n2)cn1,–,15.8 µM (active)
O=C(Nc1ccccc1C(=O)NCC1CCCO1)c1ccc(Cl)cc1Cl (centres undefined),–,8.91 µM (active)
Cc1cc(C)c(-c2noc(C(=O)OC(C)(C)C)c2C(=O)OC(C)(C)C)c(C)c1,-10.5%,–
Cc1noc(C)c1-c1ccc2ncnc(NCc3cccs3)c2c1,–,0.398 µM (active)
COc1cc(/C=N/NC(=O)c2cccnc2)ccc1OC(=O)c1ccco1,–,12.6 µM (active)
O=C(CSc1nnc(-c2ccncc2)n1Cc1ccccc1)Nc1nccs1,–,11.2 µM (active)
CCOC(=O)c1c(C)nc2sc3c(=O)n(-c4ccc(OC)cc4)nnc3c2c1-c1ccc(OC)cc1,10.4%,–
COc1ccc(C2=Nc3cccc4cccc(c34)N2)cc1,–,0.631 µM (active)
CNC(=O)[C@@H]1O[C@@H](n2cnc3c(N)ncnc32)[C@@H](O)[C@H]1O,-9.49%,–
CN(Cc1ccco1)c1ccnc(-c2cccnc2)n1,–,0.794 µM (active)
CCOC(=O)CN(c1ccccn1)S(=O)(=O)c1ccccc1,–,14.1 µM (active)
O=C(OCc1ccccc1)/C(=C/c1ccc(Cl)cc1)NC(=O)c1ccccc1Cl,–,0.891 µM (active)
O=S1(=O)C=C(Oc2ccc3ccccc3c2)c2ccccc21,–,1.26 µM (active)
CSc1nc(Cl)cc(N(CCO)CCO)n1,0.0544%,–
CCCCN1C(=O)CN(CCc2ccccc2)C(=O)C1c1ccc(OC)cc1 (centres undefined),-13.8%,–
Cc1[nH]c(N)nc(=S)c1CCC(=O)O,-11.2% [at 11.4 µM],–
COCC(=O)N1CCC2(CCCN(Cc3cc(C(F)(F)F)cc(C(F)(F)F)c3)C2)CC1,3.63%,–
O=C(O)c1ccc2c3c1cccc3c(=O)n1c3ccccc3nc21,–,15.8 µM (active)
CCOC(=O)c1c(-c2ccc(C)cc2)csc1NC(=O)C1CC=CCC1C(=O)O (centres undefined),–,12.6 µM (active)
